# Compound activity as filed in PubChem.
# Most compounds without a hit are left out; they make up all but 11% or so of the library.
# Tau FP inhib: blocks human tau fibril formation measured by polarization | P10636 | K18 P301L tau heparin fibrillization, Alexa594 FP, 6 h | Potency, µM (titrated, usually from 57.7 µM), actives largely listed as inhibitors | 0.39% of 280,000 active; note: nearly all actives have a fitted effect of over 55% in size
# Target sequence (P10636 561-689 P618L limits assumed): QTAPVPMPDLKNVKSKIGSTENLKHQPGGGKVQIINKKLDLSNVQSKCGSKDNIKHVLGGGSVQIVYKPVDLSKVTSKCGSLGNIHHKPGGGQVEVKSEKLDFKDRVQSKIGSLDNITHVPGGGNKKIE
#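 Human tau K18 […] P301L fragment, 15 uM unlabeled plus 0.24 uM Alexa 594-labeled tau (final), with compound and 20 uM heparin in 100 mM sodium acetate pH 7; 6 hr at 37 C, then Alexa 594 FP read.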
# FBPA coupling cs: inhibits coupling enzyme system, counter-screen for aldolase hits | coupling enzyme system counterscreen, AmpLite Red fluorescence | activity change, negative = inhibition, % at 58.2 µM, hits read low | 0.67% of 290,000 active; in the data active = activity change below about -30%
#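 Final compound at 57.5 uM, incubated 10 min at RT with coupling enzyme reagent (glyceraldehyde-3-phosphate), then 20 min with substrate and AmpLite Red detection. Fluorescence read at 525/598 nm; tests interference with the coupling assay, not aldolase inhibition.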
# Tau fluor cs: counter-screen for tau fibril formation inhibitors | tau K18 P301L Alexa594 fluorescence, heparin fibrillization | Potency, µM (series often up to 57.7 µM) | 0.93% of 280,000 active; note: nearly all actives have a fitted effect of over 55% in size
#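 Human K18 P301L tau (15 uM unlabeled plus 0.24 uM Alexa 594-labeled, final) in 100 mM sodium acetate pH 7 was mixed with compound and 20 uM heparin and incubated 6 hr at 37 C.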
# Sfp inh: Sfp phosphopantetheinyl transferase inhibition; Q9F4F7; Biochemical Sfp PPTase activity, qHTS; Potency, µM, hits mostly inhibitors; 3.5% of 310,000 active;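 note: the enzyme is Sfp with the accession as filed and its product quenches rhodamine fluorescence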
#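 Compounds were incubated with enzyme (final 15 nM) for 15 min at room temperature before substrate addition started the reaction. Fluorescence at 525 nm excitation, 598 nm emission was recorded immediately and after 30 minutes.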
# G9a inh: G9a (human) methyltransferase inhibition; Q96KQ7; G9a H3K9 monomethylation, AlphaScreen, 2 h; Potency, µM (highest dose often 102 µM), usual class: inhibitors; AID 504332; 8.8% of 350,000 active; note: nearly all actives have a fitted effect of over 75% in size
# Target sequence (Q96KQ7 913-1193 limits assumed): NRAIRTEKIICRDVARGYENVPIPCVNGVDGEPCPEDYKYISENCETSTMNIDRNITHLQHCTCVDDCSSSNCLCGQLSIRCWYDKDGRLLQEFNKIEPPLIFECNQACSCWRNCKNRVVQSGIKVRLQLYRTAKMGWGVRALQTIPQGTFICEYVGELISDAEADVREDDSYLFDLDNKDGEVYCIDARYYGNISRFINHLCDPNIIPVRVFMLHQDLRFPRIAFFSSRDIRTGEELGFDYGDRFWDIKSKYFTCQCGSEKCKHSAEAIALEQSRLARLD
#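 Compounds were preincubated with 20 nM G9a for 15 min, after which biotinylated H3K9 peptide (500 nM) and SAM (20 uM) started a 2 h room-temperature reaction. Monomethylated product was quantified by antibody-based AlphaScreen chemiluminescence.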
# Tau ThT inhib: inhibitors of human tau fibril formation, thioflavin T binding; P10636; recombinant tau K18 P301L (four-repeat tau fragment), heparin-induced fibrillization, ThT fluorescence; Potency, µM (top dose mostly 57.4 µM), usual class: inhibitors; 2.1% of 270,000 active; AID 1460; note: nearly all actives have a fitted effect of over 55% in size
#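 Heparin-induced (20 uM) aggregation of recombinant human K18 P301L tau, 15 uM unlabeled with 0.24 uM labeled, pH 7 acetate buffer, 6 hr at 37 C with compound. Fibrils quantified by 30 uM ThT fluorescence after 1 hr ambient incubation.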
# Hits are given with their value; – = inactive; ? = inconclusive; · = no result shown; [ ] = another dose, or the depositor's remark. Unless noted, calls come from the whole dose curve; as a rule, active = well fitted curve in the direction sought with a large enough effect; inconclusive = small, poorly fitted or top-dose-only effect, or another doubt; inactive = no such curve, though single readings can be large; an effect the other way counts as inactive or inconclusive.
SMILES,Tau FP inhib,FBPA coupling cs,Tau fluor cs,Sfp inh,G9a inh,Tau ThT inhib
CN1C(=O)/C(=C/c2cn(CC(=O)NCc3ccco3)c3ccccc23)NC1=S,?,–,?,7.08µM,·,12.6µM
CCOC(=O)c1sc(N)c(C(=O)Nc2ccccc2OC)c1C,–,–,–,14µM,2.8µM,?
CCc1cc2c(NCc3ccco3)ncnc2s1,–,–,–,–,45µM,?
CCOc1ccc(/C=C/c2nc(C#N)c(NC(C)CC)o2)cc1 (centres undefined),–,·,–,·,–,?
COc1ccc(NC(=O)CN2CCC(C)CC2)cc1,–,–,–,–,–,–
Cc1cc(C)nc(NC(=O)Cc2ccc(Br)cc2)n1,–,–,–,–,–,–
Cc1ccc(NC(=S)N/N=C/c2c(C)nn(-c3ccccc3)c2N2CCCC2)cc1,–,–,–,–,–,–
CCC(C)NC(=O)CSc1nc(-c2ccc(F)cc2)cc(C(F)(F)F)n1 (centres undefined),–,·,–,·,–,–
COc1ccccc1NC(=O)COC(=O)/C=C/c1ccc2c(c1)OCO2,?,–,–,79.4µM,–,–
CCN(CCNCC(O)COc1ccccc1C(C)C)c1cccc(C)c1 (centres undefined),·,–,·,45µM,10µM,·
CC(=O)c1ccc(-c2c(C3C4C=CCCC4(C)C(=O)N3Cc3ccccc3)ccc3ccccc23)cc1 (centres undefined),·,–,·,–,·,·
CCOC(=O)CCC(NC(=O)CC(=O)NC(CCC(=O)OCC)C(=O)OCC)C(=O)OCC (centres undefined),–,–,–,–,70.8µM,–
CCC(CNc1cc(OC)cc2cccnc12)NC1CCCCC1 (centres undefined),–,–,–,44.7µM,5.01µM,?
C[C@@H]1C(=O)N(S(=O)(=O)c2ccc([N+](=O)[O-])cc2)[C@H]1c1ccccc1,·,–,·,–,·,·
Cc1ccc(OCCN2CCN(C)CC2)c([N+](=O)[O-])c1,–,–,–,?,2.5µM,–
Cc1ccc(S(=O)(=O)N(Cc2ccccc2)c2ccccc2C(=O)NCc2ccco2)cc1,–,–,–,–,50µM,–
COc1ccc(OC)c(C2/C(=C(/O)c3ccccc3)C(=O)C(=O)N2Cc2ccco2)c1 (centres undefined),–,–,–,–,–,–
Cc1ccc(S(=O)(=O)NCc2ccc3[nH]c(C)cc3c2)cc1,–,–,?,–,50.1µM,–
O=C(O)c1cc([N+](=O)[O-])c(N2CCCC2)c([N+](=O)[O-])c1,–,–,–,–,8.91µM,–
O=C(NNC(=S)NC(=O)c1ccc(F)cc1)c1cccnc1,·,–,·,–,11.2µM,·
COC(=O)C1CSc2[nH]c(=O)sc2C1c1ccccc1 (centres undefined),–,–,–,44.7µM,56.2µM,–
Cc1ccc(-n2cccc2/C=C2\C(=N)N3N=C(c4ccco4)SC3=NC2=O)cc1,–,–,–,–,10µM,?
Cc1ccccc1COc1ccc(/C(O)=C2/C(=O)C(=O)N(CCCn3ccnc3)C2c2ccco2)cc1 (centres undefined),–,–,–,?,31.6µM,?
Cc1nn(-c2ccccc2)c(C)c1C=O,–,–,–,–,–,–
COc1ccccc1N1CCN(/N=C/C=C\c2ccccc2[N+](=O)[O-])CC1,?,–,–,–,8.9µM,?
SMILES,Tau FP inhib,FBPA coupling cs,Tau fluor cs,Sfp inh,G9a inh,Tau ThT inhib
CC(=O)N1C(=O)C2(C(C#N)=C(N)Oc3c2c(C)nn3-c2ccccc2)c2ccccc21 (centres undefined),?,–,?,–,?,28.2µM
CCc1sc(C(=O)NCc2ccco2)cc1C,·,–,·,–,–,·
O=C(Nc1nccs1)c1ccc(-c2ccc(Cl)cc2)o1,?,–,?,–,·,–
C/C(=N\NC(=S)Nc1ccccc1)C1Cc2ccccc2C(=O)O1 (centres undefined),–,–,–,22.4µM,·,·
COc1cccc(C(=O)NCC(=O)OCC(=O)c2ccccc2)c1,–,–,–,–,–,–
NC(=O)c1ccc(NC(=O)CN2CCN(c3ccc(Cl)cc3)CC2)cc1,–,–,–,–,–,–
CCn1nc(C)c(CCN(C)C(=O)Nc2cc(Cl)ccc2C)c1C,–,·,–,·,–[12.7 µM],–
COc1ccccc1COCC(O)CNCCc1ccc(C(F)(F)F)cc1 (centres undefined),·,–,·,?,4µM,·
O=C(O)CSc1nc2sc3c(c2c(=O)n1Cc1ccccc1)CCCCC3,·,–,·,–,–,·
CCc1ccc(NS(=O)(=O)c2ccc3[nH]cc(C(=O)N(C)Cc4ccco4)c(=O)c3c2)cc1,–,–,?,–,89µM,–
COC(=O)C1=C(CSc2nccn2C)NC(=O)NC1c1cc(C)ccc1C (centres undefined),–,–,–,–,–,–
Cc1ccc(NC(=O)CC2SC(=O)N(c3ccccc3)C2=O)cc1 (centres undefined),–,–,–,20µM,?,?
